Rows were chosen to be rich in hits. Some 0.81% of all compounds tested hit in one or more screens of this group.
NCOA2 inhibitor – human SRC2 (NCOA2) inhibition | Q15596 | HEK293 GAL4-SRC2 luciferase reporter, luminescence | inhibition, % at 9 µM | 370,000 compounds, 0.17% hits | AID 651957;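 active = inhibition above the mean inhibition of all tested compounds plus 3 SD, set per campaign, cut at about 52% in these data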;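 note: 0% = DMSO treated cells and 100% = cells given Gossypol at 36 µM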
NCOA1 inh – inhibitors of human steroid receptor coactivator 1 (SRC1) | HEK293 GAL4-SRC1 luciferase reporter, luminescence | inhibition, % at 3.6 µM | 360,000 compounds, 0.12% hits | AID 588354;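 active = inhibition above the campaign mean plus 3 SD, with each screening campaign given its own cutoff, cut at about 60% in these data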;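 note: 0% = DMSO treated cells and 100% = gossypol at 36 µM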
NR5A2 inv ag – inverse agonists of human LRH-1 (NR5A2). O00482. HEK293T StAR-luciferase reporter, LRH-1 transfected, 24 h. inhibition, % at 3.6 µM. 360,000 compounds, 0.13% hits;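 active = inhibition above the mean inhibition of all tested compounds plus 3 SD, cut at about 73% in these data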;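 note: 0% = DMSO wells and 100% = reporter-only cells lacking LRH-1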
NCOA3 inh – inhibitors of human steroid receptor coactivator 3 (SRC3); Q9Y6Q9; HEK293 GAL4-SRC3 luciferase reporter, luminescence; inhibition, % at 3.6 µM; 360,000 compounds, 0.17% hits;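 active = inhibition above a per-campaign cutoff, the mean of all compounds plus 3 SD, cut at about 60% in these data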;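 note: 0% = DMSO-treated cells and 100% = gossypol-treated cells at 36 µM; higher means less SRC3-driven luciferase light from the GAL4 reporter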
NR2F2 inh – inhibitors of human COUP-TFII (NR2F2); P24468; HEK293T NGFI-A luciferase reporter, luminescence; inhibition, % at 8.6 µM; 370,000 compounds, 0.7% hits; AID 686940;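 active = inhibition above a per-plate cutoff, mean inhibition of test wells between control levels plus 3 SD, cut at about 38% in these data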;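 note: cells cotransfected with COUP-TFII expression vector driving the NGFI-A reporter; 0% = median of COUP-TF2 test wells and 100% = reporter-only cells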
Target sequence (P24468 whole entry, looked up): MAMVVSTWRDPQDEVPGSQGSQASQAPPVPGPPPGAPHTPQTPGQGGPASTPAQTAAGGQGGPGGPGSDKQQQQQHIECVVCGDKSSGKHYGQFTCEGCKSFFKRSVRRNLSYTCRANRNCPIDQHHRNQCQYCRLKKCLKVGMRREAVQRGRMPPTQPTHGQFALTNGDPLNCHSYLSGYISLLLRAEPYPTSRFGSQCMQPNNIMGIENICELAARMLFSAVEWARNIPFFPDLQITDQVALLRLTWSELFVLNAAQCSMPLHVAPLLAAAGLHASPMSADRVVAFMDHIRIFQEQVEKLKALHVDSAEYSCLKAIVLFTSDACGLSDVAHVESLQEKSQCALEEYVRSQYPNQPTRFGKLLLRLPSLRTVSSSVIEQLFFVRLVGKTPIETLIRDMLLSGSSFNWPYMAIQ
VP16 Luc counter – VP16 inhibition counter-screen for COUP-TFII | inhibition, % at 8.5 µM | 2,500 compounds, 25% hits | shares compounds with NR2F2 inh | HEK293 Gal4-VP16 luciferase reporter, luminescence; in the data active = inhibition above about 13%
COUP-TFII conf – COUP-TFII (NR2F2) inhibition, confirmation assay; shares compounds with NR2F2 inh; HEK293 NGFI-A luciferase reporter, luminescence; inhibition, % at 8.5 µM; 2,500 compounds, 45% hits;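 active = mean inhibition over three repeats above a set limit taken from the earlier primary screen, cut at about 38% in these data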;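 note: 100% = cells given the luciferase reporter alone without the COUP-TF2 vector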
An asterisk follows results filed as active.

What do the screens show for `Cc1nn(C)c(C)c1CNC(=O)c1nn2c(c1Cl)NC(c1cccs1)CC2C(F)(F)F` (stereo not drawn)?
NCOA2 inhibitor: 9.1; NCOA1 inh: 6.9; NR5A2 inv ag: 18.6; NCOA3 inh: 11.6; NR2F2 inh: 40.1*; VP16 Luc counter: -5.3; COUP-TFII conf: 11.3

How did O=C(O)CCCc1ccc2c(c1)CCc1ccccc1-2 do in these assays?
NCOA2 inhibitor: 73.5*; NCOA1 inh: 16.8; NR5A2 inv ag: -9.3; NCOA3 inh: 19.3; NR2F2 inh: 75.2*; VP16 Luc counter: 56.8*; COUP-TFII conf: 48.8*

What do the screens show for `Cc1cc(C)nc(/N=C(\N)Nc2ccc(OCCC(C)C)cc2)n1`?
NCOA2 inhibitor: 11.9; NCOA1 inh: 21.6; NR5A2 inv ag: 26.1; NCOA3 inh: 40.5; NR2F2 inh: 58.4*; VP16 Luc counter: 18.3*; COUP-TFII conf: 38.0*

What do the screens show for `Cc1ccc(C(=O)Nc2ccc(C)c(S(=O)(=O)Nc3ccccc3Cl)c2)s1`?
NCOA2 inhibitor: 10.8; NCOA1 inh: 3.6; NR5A2 inv ag: 10.6; NCOA3 inh: 20.3; NR2F2 inh: 16.6

Results for CCOc1cc(CNCc2ccncc2)cc(Br)c1OCc1ccccc1F ?
NCOA2 inhibitor: 13.2; NCOA1 inh: 0.5; NR5A2 inv ag: 30.2; NCOA3 inh: 10.3; NR2F2 inh: 38.0*; VP16 Luc counter: 11.4; COUP-TFII conf: 33.5

How did O=C(CNc1cccc(S(=O)(=O)N2CCCCC2)c1)Nc1ccc(C(F)(F)F)cc1 do in these assays?
NCOA2 inhibitor: 5.6; NCOA1 inh: 15.0; NR5A2 inv ag: 9.3; NCOA3 inh: 7.5; NR2F2 inh: 37.5*; VP16 Luc counter: -0.9; COUP-TFII conf: 5.4

Results for COC(=O)[C@H](CC(C)C)N(CCCc1cn(Cc2ccc(C)cc2)nn1)S(=O)(=O)c1ccc(F)cc1Br ?
NCOA2 inhibitor: 6.0; NR2F2 inh: 9.3

How did O=C(CSC1=NCCS1)Nc1ccnc2ccccc12 do in these assays?
NCOA2 inhibitor: 30.8; NCOA1 inh: 25.7; NR5A2 inv ag: 16.9; NCOA3 inh: 46.5; NR2F2 inh: 40.6*; VP16 Luc counter: 6.3; COUP-TFII conf: 50.7*

Results for O=C(Nc1ccc(CN2CCOCC2)cc1)c1ccc(Cl)cc1 ?
NCOA2 inhibitor: -32.5; NCOA1 inh: -54.7; NR5A2 inv ag: -68.2; NCOA3 inh: -67.2; NR2F2 inh: -13.3

Results for Oc1ccc(Nc2nc(N3CCCC3)c3ccccc3n2)cc1 ?
NCOA2 inhibitor: -99.6; NCOA1 inh: 47.1; NR5A2 inv ag: 8.4; NCOA3 inh: 52.3; NR2F2 inh: 9.1

How did COc1ccc(C2=NS(=O)(=O)N(C)C(C(=O)NCc3ccccc3)=C2)cc1OC do in these assays?
NCOA2 inhibitor: -2.4; NCOA1 inh: 7.8; NR5A2 inv ag: 28.8; NCOA3 inh: -0.7; NR2F2 inh: 2.6

Results for CCCCCCCCCCCCCCCC[N+](C)(C)CC ?
NCOA2 inhibitor: 16.6; NCOA1 inh: 13.6; NR5A2 inv ag: 31.9; NCOA3 inh: 16.7; NR2F2 inh: 11.8

What do the screens show for `CC(C)c1ccc(CN2CCN(C(=O)CSc3nnnn3C3CC3)CC2)cc1`?
NCOA2 inhibitor: 25.9; NCOA1 inh: 20.1; NR5A2 inv ag: 27.5; NCOA3 inh: 17.6; NR2F2 inh: 63.3*; VP16 Luc counter: 0.9; COUP-TFII conf: 50.6*

What do the screens show for `O=C(O)c1ccccc1C(=O)c1ccc2c(c1)N(Cc1ccc(Cl)c(Cl)c1)C(=O)CO2`?
NCOA2 inhibitor: -8.9; NCOA1 inh: -13.9; NR5A2 inv ag: 4.2; NCOA3 inh: 3.6; NR2F2 inh: -2.6

Results for CC(C)(C)C(C(=O)NCc1ccccc1)N1CCN(C(=O)C2CCCO2)CC1 (stereo not drawn) ?
NCOA2 inhibitor: -1.1; NR5A2 inv ag: -0.6; NR2F2 inh: 8.6

What do the screens show for `Cc1nn(C)cc1C(C)NC(=O)c1cc(COc2cccc3cnccc23)on1` (stereo not drawn)?
NCOA2 inhibitor: 36.8; NCOA1 inh: 23.4; NR5A2 inv ag: 33.6; NCOA3 inh: 51.5; NR2F2 inh: 38.1*; VP16 Luc counter: 1.3; COUP-TFII conf: 11.6

What do the screens show for `O=C(CCCN1C(=O)S/C(=C\c2ccccc2)C1=O)NNC(=O)c1ccccc1O`?
NCOA2 inhibitor: 77.7*; NCOA1 inh: 59.9; NR5A2 inv ag: 42.0; NCOA3 inh: 71.0*; NR2F2 inh: 61.1*; VP16 Luc counter: 82.3*; COUP-TFII conf: 86.7*

How did C=C1C(=O)O[C@H]2C[C@H]1[C@@H](OC(C)=O)C/C(C)=C/CC/C(C)=C\CC[C@]2(C)O do in these assays?
NCOA2 inhibitor: 43.6; NCOA1 inh: 33.2; NR5A2 inv ag: 40.6; NCOA3 inh: 71.8*; NR2F2 inh: 40.3*; VP16 Luc counter: 32.0*; COUP-TFII conf: 38.3*

How did Cc1oc(-c2ccc3c(c2)OCCO3)cc1C(=O)O do in these assays?
NCOA2 inhibitor: 74.5*; NCOA1 inh: 18.1; NR5A2 inv ag: 14.3; NCOA3 inh: 28.8; NR2F2 inh: 52.0*; VP16 Luc counter: -123.7; COUP-TFII conf: 10.3

What do the screens show for `COc1ccc(NC(=O)c2nc3nccc(C)n3n2)cn1`?
NCOA2 inhibitor: -29.5; NCOA1 inh: -49.2; NR5A2 inv ag: -43.2; NCOA3 inh: -40.3; NR2F2 inh: -18.3

What do the screens show for `O=C(Nc1ccc(F)c(Cl)c1)c1cc(C2CCCCN2C(=O)c2ccc(Cl)cc2)on1` (stereo not drawn)?
NCOA2 inhibitor: 4.0; NCOA1 inh: 3.5; NR5A2 inv ag: -4.3; NCOA3 inh: 11.9; NR2F2 inh: -6.9

How did NC(=S)N/N=C1\CCSc2ccc(Cl)cc21 do in these assays?
NCOA2 inhibitor: 14.2; NCOA1 inh: 28.7; NR5A2 inv ag: 22.6; NCOA3 inh: 33.7; NR2F2 inh: 37.4*; VP16 Luc counter: -1.0; COUP-TFII conf: 32.8

How did Cc1noc(C)c1C(=O)N1CCC2(CC1)Oc1ccc(F)cc1C(=O)C21CC(c2ccc(Cl)cc2)=NO1 (stereo not drawn) do in these assays?
NCOA2 inhibitor: 3.4; NCOA1 inh: 10.3; NR5A2 inv ag: -9.9; NCOA3 inh: -23.8; NR2F2 inh: 7.4

How did COc1ccc(OC)c(NC(=O)CCC(=O)Oc2ccc(C)cc2)c1 do in these assays?
NCOA2 inhibitor: -14.9; NCOA1 inh: -0.4; NR5A2 inv ag: 11.1; NCOA3 inh: 5.9; NR2F2 inh: 38.9*; VP16 Luc counter: -5.8; COUP-TFII conf: 0.4

What do the screens show for `COC(=O)c1c(-c2ccccc2)[nH]c(-c2nccc3ccccc23)c1C(=O)OC`?
NCOA2 inhibitor: -14.3; NCOA1 inh: -10.1; NR5A2 inv ag: 16.4; NCOA3 inh: -6.9; NR2F2 inh: -23.2

Results for C#CC(=O)N(c1ccc(OC)c(OC)c1)C(C(=O)NC1CCCC1)c1cccs1 (stereo not drawn) ?
NCOA2 inhibitor: -0.5; NCOA1 inh: 0.8; NR5A2 inv ag: 43.8; NCOA3 inh: 36.9; NR2F2 inh: -29.2

What do the screens show for `Cc1nccc(-c2ccc(-n3cnc4ccccc43)cc2)n1`?
NCOA2 inhibitor: 18.1; NCOA1 inh: 21.4; NR5A2 inv ag: 1.7; NCOA3 inh: 41.7; NR2F2 inh: 23.0
